Screening data as filed in PubChem.
Cycloheximide cs: affects cycloheximide protein synthesis inhibition readout, counter-screen. max response, %. cell reporter, cycloheximide protein synthesis inhibition counterscreen. 300,000 compounds, 12% hits; in the data active = max response mostly above about 13%, no sharp cut-off; inactive = mostly below about 14%; also: read at 38.3 µM for the half of the compounds with a filed dose; 0% is about no effect
Shiga inhibitor: inhibitors of Shiga toxin in Vero cells | Vero cells, Shiga toxin protein synthesis inhibition reporter | inhibition, % at 38.7 µM | 290,000 compounds, 9.2% hits | AID 2315; in the data active = inhibition mostly above about 28%, no sharp cut-off; inactive = mostly below about 43%; also: 0% is about no effect
Pf growth 48h: P. falciparum growth inhibition at 48 hours (one generation); P. falciparum luciferase growth in erythrocytes, 48 h; Potency, µM (top dose mostly 28.7 µM), inactives show top-dose activity change, negative = inhibition, hits mostly inhibitors; 310,000 compounds, 5.9% hits; also: potency is read from the fitted curve at half-maximal effect; % is scaled to controls: 0 for no effect and ±100 for the full control effect
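Firefly luciferase activity from engineered P. falciparum reports growth; inhibitors lower the luminescent signal. Cultures contained 2% hematocrit erythrocytes at 0.1% final parasitemia.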
Pf growth 96h: inhibits malaria parasite growth, 96 h | Potency, µM (highest dose often 28.7 µM), inactives show at the top dose activity change, negative = inhibition, most hits filed as inhibitors | P. falciparum luciferase reporter growth, 96 h | 320,000 compounds, 6.9% hits; also: potency is read from the fitted curve at half-maximal effect; % is scaled to controls: 0 for no effect and ±100 for the full control effect
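Delayed-death screen, second-generation endpoint: infected erythrocytes, 2% hematocrit, 0.05% parasitemia final; 96 hours at 37 C, 5% CO2; luciferase detection reagent; luminescence decrease equals reduced growth.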
HCMV inh: human cytomegalovirus inhibition. HFF cells, HCMV-luciferase reporter, 72 h; hits give low values. 410,000 compounds, 4.5% hits. activity change, negative = inhibition, % at 57.5 µM; in the data active = activity change below about -60%; inconclusive = no clear call, values can overlap the other calls; inactive = above about -39%; also: % is scaled to controls: 0 for no effect and ±100 for the full control effect
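After 16 h attachment at 37C, HFF cells received test compound and HCMV-luciferase (1 PFU/cell); reporter luminescence read 72 h later, data normalized against buffer-only and known inhibitor Salinomycin.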
* hit, by the source's call; i = inactive; ? = inconclusive; / = no result shown; [ ] = remark or other dose. Shown are actives, neighbours in structure and some others; about 20% of the full set was active somewhere. Unless noted, calls follow the shape of the dose curve; as a rule, active = well fitted inhibition curve with a large enough effect; inconclusive = small, poorly fitted or top-dose-only effect, or another doubt; inactive = no such curve, though single readings can be large or run the other way.

SMILES | Cycloheximide cs | Shiga inhibitor | Pf growth 48h | Pf growth 96h | HCMV inh
CC(C)(O)c1cc2ccc(C#Cc3ccsc3)cc2c(=O)o1 | / | / | 25.2% | 42.6% | 18.9
O=C(Nc1ccc(F)cc1)N1CCN2C(=O)c3ccccc3C12c1ccccc1 (stereo unspecified) | -8.8 | -1.5 | / | 13.1µM* | /
O=C(CSc1nnc(-c2ccccc2)o1)N1CCCC1 | 15.3* | 58.5 | 58.6% | ? | -6.2
Cc1cc(C)c(NC(=O)CNC(=O)c2ccc3ncsc3c2)c(C)c1 | / | / | / | / | 0.0
CCOCCOc1cccc(C(=O)NC(c2ccccc2)c2ccccc2)c1 | -0.8 | -8.2 | ? | 2.08µM* | -16.6
CC1Cc2ccccc2N1Cc1cc(=O)c(OCC(=O)NCCc2ccccc2)co1 (stereo unspecified) | / | / | 13.1µM* | ? | -28.2
CCCC(C)NC(=O)c1ccc(-c2ccccc2)cc1 (stereo unspecified) | 27.2* | 86.4* | 276.4% | 25.6% | /
COc1ccc(CCc2ccc3cc(OC)ccc3n2)cc1 | / | / | / | / | -9.8
COC(=O)C1=C(C)N(Cc2cccc(C(F)(F)F)c2)C(=NCc2ccc(OC)cc2)NC1c1cccc(C(F)(F)F)c1 (stereo unspecified) | / | / | / | / | -98.9*
COc1ccc(-n2ncc3c(NCC4CCCO4)ncnc32)cc1 (stereo unspecified) | 67.9* | 94.7* | 300.1% | i | /
O=C(CCCN1C(=O)/C(=C\c2ccccc2)SC1=S)N1CCOCC1 | / | / | / | / | -98.5*
COc1cc(/C=C/C(=O)O)cc(Br)c1O | -2.2 | -1.3 | 4.5% | 45.1% | -32.2
COc1ccc(CCNC(N)=S)cc1OC | -2.0 | 4.4 | 20.8% | 10.4µM* | 42.0
COc1cc(CNC2CCCCCCC2)ccc1OCC(N)=O | 5.6 | -5.3 | -19.7% | ? | 9.0
Cc1cc(C)n(C(=O)c2ccc(NC(=O)C3COc4ccccc4O3)cc2)n1 (stereo unspecified) | 17.9 | -4.2 | 29.6% | 8.28µM* | 36.3
O=C(Nc1cccc(C(=O)N2CCCc3ccccc32)c1)c1ccccc1 | 7.1 | / | ? | 4.65µM* | 22.2
CCCc1ccc(C(=O)NNc2ccc(F)cc2)cc1 | 17.4* | 35.1 | 4.9% | 21.8% | 33.7
CCc1ccc(CN(C)C(=O)CCc2nc3ccccc3n(-c3ccc(OC)cc3)c2=O)cc1 | 4.3 | -17.6 | ? | 13.1µM* | -68.3*
CC(=O)c1c(O)cc(O)cc1CC(=O)O | 1.7 | -9.0 | 41.7% | ? | -9.7
Cc1ccccc1NC(=O)Cc1nc(COC(=O)c2cccc(C)c2O)cs1 | -1.2 | 19.5 | 3.5% | -2.1% | 1.3
Cc1ccc(O)c(NC(=O)CSc2n[nH]c(-c3ccccc3)n2)c1 | -1.0 | 8.1 | 5.3% | ? | -82.9*
Cc1cccc(/C(N)=N/OC(=O)COc2ccc(Cl)cc2)c1 | -3.0 | 17.5 | ? | 2.94µM* | -36.2
Cc1ccc(CNC(=O)c2cc3c(=O)n4cccc(C)c4nc3s2)cc1 | / | / | / | / | 9.1
O=C(CSc1nc2cc(Cl)ccc2c(=O)n1Cc1ccco1)Nc1ccc(S(=O)(=O)N2CCOCC2)cc1 | 13.9 | -57.1 | ? | 10.4µM* | -17.9
CCc1cc(C(=O)Nc2ncccc2O)sc1C | 36.5* | 55.2* | 29.3% | 95.2% | -16.8
SMILES | Cycloheximide cs | Shiga inhibitor | Pf growth 48h | Pf growth 96h | HCMV inh
COC(=O)/C=C1/S/C(=N/NC(=O)c2ccccc2C)NC1=O | 13.9 | 29.1 | / | ? | -104.8*
O=C(COC(=O)C1=COCCO1)NC(=O)c1ccc(OC(F)F)cc1 | -1.7 | -13.8 | -0.8% | 3.1% | -38.6
COc1ccc2oc(C(=O)OCC(=O)NC3CCCC3)c(C)c2c1 | 38.0* | 71.1* | 32.3% | 45.9% | 11.8
CCCCNC(=O)CCCn1c(=O)c2ccccc2n(Cc2cccc(Cl)c2)c1=O | / | / | / | / | -31.1
COc1ccc(NC(=O)C(Sc2nnc(-c3ccncc3)n2-c2ccccc2C)c2ccccc2)cc1Cl (stereo unspecified) | 13.7 | 19.2 | 8.28µM* | ? | -31.6
CCOC(=O)c1cc(-c2ccccc2)sc1NC(=O)CC | -0.9 | -8.8 | 5.22µM* | 2.33µM* | 22.6
O=C1CCc2cc(S(=O)(=O)NC(Cc3ccccc3)C(=O)NCCC3=CCCCC3)ccc2N1 (stereo unspecified) | -4.7 | -11.3 | / | ? | 22.1
CC(=O)Nc1cccc2c1C(=O)N(c1ccccc1OC(C)=O)C2=O | 2.0 | 2.8 | 0.0% | 7.1% | -3.4
CCc1ccc(C(C)NC(=O)c2ccc(F)cc2)cc1 (stereo unspecified) | 11.3 | 19.9 | 9.6% | -2.9%[5.75 µM] | 4.8
COc1ccc(-c2oc3ncn4nc(-c5ccc(Cl)cc5)nc4c3c2-c2ccc(OC)cc2)cc1 | / | / | / | / | -5.5
CCCCCN(C(=O)CCC(=O)OCc1ccc(C(C)C)cc1)c1c(N)n(CCCC)c(=O)[nH]c1=O | / | / | 35.5% | 10.4µM* | -10.3
CCCC1=Nc2cc(C(=O)NCCCN3CCN(C)CC3)ccc2Sc2ccccc21 | -6.1 | -5.1 | ? | ? | 0.0
CC(C)(C)NC(=O)C(c1ccc(-c2ccccc2)cc1)N(C[C@H]1CC[C@@H]([C@@H]2CC[C@H](CO)O2)O1)C(=O)c1cccc(Cl)c1 (stereo partly specified) | / | / | / | / | -15.7
CCN(CC)C(=O)CSc1nnc(-c2cc3ccccc3cc2O)n1CC | -1.0 | 11.2 | 8.28µM* | -9.5% | -25.6
O=C(CNC(=O)c1ccccc1F)NCCc1ccc(Cl)cc1Cl | 6.9 | 3.5 | -11.0% | 34.1% | -35.9
CCn1c(=O)cc(OCC(=O)Nc2ccc(C)cn2)c2ccccc21 | -4.2 | -7.7 | 0.3% | / | -60.8*
COC(=O)C1CCN(S(=O)(=O)c2ccc(N3CCCCS3(=O)=O)cc2)CC1 | / | / | / | / | -13.2
CC(=O)Nc1ccc(NC(=O)C2(C)CC2(Cl)Cl)cc1 (stereo unspecified) | -1.2 | -4.6 | -11.4% | 52.4%[5.75 µM] | 11.5
Cc1c(C(=O)OCCN2CCCCC2)oc2ccccc12 | 14.5* | 21.2 | -19.2% | -12.1% | -3.8
COC(=O)C/C=N/N=C1/NC(=O)/C(=C/C(=O)O)S1 | -1.0 | 27.8 | ? | 9.28µM* | -24.1
COc1cccc(NC(=O)CN(C)C(=O)c2cccnc2Nc2cccc(C(F)(F)F)c2)c1 | / | / | 9.28µM* | ? | /
CC(C)(C)NC(=O)CSc1nc2cccnc2n1C1CCCCC1 | -0.7 | -9.2 | ? | 59.3% | -25.8
COC(=O)c1ccc2c(=O)n(Cc3ccco3)c(SCC(=O)Nc3ccc(C)c(Cl)c3)nc2c1 | 5.9 | 12.8 | ? | / | -63.1*
CC(=O)Oc1ccc2c(=O)oc(-c3ccccc3)nc2c1 | -0.7 | -3.1 | 20.0% | 36.7% | 26.5
CCOc1ccc(S(=O)(=O)N2CCC(N3CCN(Cc4ccc(F)cc4)C(=O)C3=O)CC2)cc1 | / | / | / | / | -5.7
